In PubChem BioAssay (NCATS):
“And” between values parts separate entries of the source, which are not always exact repeats. Equal values may be shown once. Records with an inconclusive call do not appear. The source made the active and inactive calls. Calls come from the whole dose curve; as a rule, active = well fitted curve in the direction sought with a large enough effect; inconclusive = small, poorly fitted or top-dose-only effect, or another doubt; inactive = no such curve, though single readings can be large; an effect the other way counts as inactive or inconclusive.

Key:
KB-3-1 = assay: Cytotoxic Profiling of Annotated Libraries Using Quantitative High-Throughput Screening (AID 1296008); conditions: Five cell lines viability, CellTiter-Glo ATP luminescence, 48-72 h; max response: hits give low values; note: nearly all actives have a fitted effect of over 60% in size
Procedure, shortened: (§1)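 Compounds were pin-transferred onto cells and incubated 48 or 72 hr at 37 degree Celsius, 95% humidity. CellTiter-Glo was added, plates sat 10 min at room temperature, then ATP-coupled luminescence was imaged as the viability read-out.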

MCC-26 = assay: qHTS assay to identify novel small-molecules to repurpose for Merkel cell carcinoma treatment (AID 1296009); conditions: MCC and control cell lines, CellTiter-Glo viability, 72 h; series mostly up to 46 µM; note: nearly all actives have a fitted effect of over 60% in size
Procedure, shortened: (§2)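 Luminescence from CellTiter-Glo, read 10 min after addition at room temperature, reported viability following a 72 hr, 37 degree celsius treatment with NPC or MIPE compounds in titration; values normalized to plate controls.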

CASKI = assay: Primary qHTS to identify gynecologic anti-cancer compounds using libraries of approved drugs and bioactive compounds (AID 1345084); conditions: Gynecologic cancer cell panel viability, ATPlite luminescence, 48 h; series mostly up to 57.5 µM; note: nearly all actives have a fitted effect of over 55% in size
Procedure, shortened: (§3)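 Cells, 1,000 per well, plated 16 h, then exposed 48 h at 37 C to compounds. Viability by ATPlite luminescence after 15 min at room temperature.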

Es-2 = assay: as above; conditions: Gynecologic cancer cell panel viability, ATPlite luminescence, 48 h; series mostly up to 57.5 µM
Procedure, shortened: as §3

HeLa = assay: as above; conditions: Gynecologic cancer cell panel viability, ATPlite luminescence, 48 h; series mostly up to 57.5 µM
Procedure, shortened: as §3

Hek293T = assay: as above; conditions: Gynecologic cancer cell panel viability, ATPlite luminescence, 48 h, control line for the selectivity index; series mostly up to 57.5 µM
Procedure, shortened: as §3

HaCat = assay: Cytotoxic Profiling of Annotated Libraries Using Quantitative High-Throughput Screening (AID 1296008); conditions: Five cell lines viability, CellTiter-Glo ATP luminescence, 48-72 h; max response: hits give low values; note: nearly all actives have a fitted effect of over 60% in size
Procedure, shortened: as §1

MCC-13 = assay: qHTS assay to identify novel small-molecules to repurpose for Merkel cell carcinoma treatment (AID 1296009); conditions: MCC and control cell lines, CellTiter-Glo viability, 72 h; series mostly up to 46 µM; note: nearly all actives have a fitted effect of over 60% in size
Procedure, shortened: as §2

MKL-1 = assay: as above; conditions: MCC and control cell lines, CellTiter-Glo viability, 72 h; series mostly up to 46 µM
Procedure, shortened: as §2

UISO = assay: as above; conditions: MCC and control cell lines, CellTiter-Glo viability, 72 h; series mostly up to 46 µM
Procedure, shortened: as §2

WaGa = assay: as above; conditions: MCC and control cell lines, CellTiter-Glo viability, 72 h; series mostly up to 46 µM
Procedure, shortened: as §2

HEK293 = assay: Cytotoxic Profiling of Annotated Libraries Using Quantitative High-Throughput Screening (AID 1296008); conditions: Five cell lines viability, CellTiter-Glo ATP luminescence, 48-72 h; max response: hits give low values; note: nearly all actives have a fitted effect of over 60% in size
Procedure, shortened: as §1

NIH3T3 [1] = assay: as above; conditions: Five cell lines viability, CellTiter-Glo ATP luminescence, 48-72 h; max response: hits give low values
Procedure, shortened: as §1

MKL-2 = assay: qHTS assay to identify novel small-molecules to repurpose for Merkel cell carcinoma treatment (AID 1296009); conditions: MCC and control cell lines, CellTiter-Glo viability, 72 h; series mostly up to 46 µM; note: nearly all actives have a fitted effect of over 60% in size
Procedure, shortened: as §2

C33A = assay: Primary qHTS to identify gynecologic anti-cancer compounds using libraries of approved drugs and bioactive compounds (AID 1345084); conditions: Gynecologic cancer cell panel viability, ATPlite luminescence, 48 h; series mostly up to 57.5 µM; note: nearly all actives have a fitted effect of over 55% in size
Procedure, shortened: as §3

CAOV3 = assay: as above; conditions: Gynecologic cancer cell panel viability, ATPlite luminescence, 48 h; series mostly up to 57.5 µM
Procedure, shortened: as §3

NIH3T3 [2] = assay: qHTS assay to identify novel small-molecules to repurpose for Merkel cell carcinoma treatment (AID 1296009); conditions: MCC and control cell lines, CellTiter-Glo viability, 72 h; at 44.8 µM (top of the series) unless noted; note: nearly all actives have a fitted effect of over 60% in size
Procedure, shortened: as §2
% is set by controls: 0 for no effect and ±100 for the full control effect; potency is the fitted concentration of half-maximal effect.

COC(=O)C1=C(C)NC(C)=C(C(=O)OCCN2CCN(C(c3ccccc3)c3ccccc3)CC2)C1c1cccc([N+](=O)[O-])c1 (stereo not drawn)
inactive: max response (KB-3-1) -4.82% | Potency (MCC-26) | Potency (CASKI) | Potency (Es-2) | Potency (HeLa) | Potency (Hek293T)

C=CC(=O)Nc1cc2c(Nc3ccc(F)c(Cl)c3)ncnc2cc1C#CC(C)(C)N1CCN(C)CC1
active: Potency (HaCat) 2.09 µM | Potency (MCC-13) 11.8 µM | Potency (MCC-26) 10.5 µM | Potency (MKL-1) 6.62 µM | Potency (UISO) 7.43 µM | Potency (WaGa) 5.26 µM

O=C(Nc1nc2cccc(-c3ccc(CN4CCS(=O)(=O)CC4)cc3)n2n1)C1CC1
inactive: max response (NIH3T3 [1]) -23.2% | Potency (MCC-13)
active: Potency (HEK293) 10.5 µM and 10.3 µM | Potency (KB-3-1) 8.33 µM

Cn1cncc1[C@@](N)(c1ccc(Cl)cc1)c1ccc2c(c1)c(-c1cccc(Cl)c1)cc(=O)n2C
active: Potency (HEK293) 148 nM | Potency (KB-3-1) 14.8 µM | Potency (MKL-1) 4.69 µM | Potency (MKL-2) 3.72 µM | Potency (WaGa) 0.935 µM
inactive: Potency (MCC-26)

Cc1cn(-c2cc(NC(=O)c3ccc(C)c(Nc4nccc(-c5cccnc5)n4)c3)cc(C(F)(F)F)c2)cn1
inactive: Potency (C33A) | Potency (CASKI) | Potency (Es-2) | Potency (HeLa) | Potency (Hek293T)

CN(c1ncccc1CNc1nc(Nc2ccc3c(c2)CC(=O)N3)ncc1C(F)(F)F)S(C)(=O)=O
active: Potency (HEK293) 3720 nM | Potency (HaCat) 16.6 µM | Potency (KB-3-1) 7.43 µM | Potency (MKL-1) 9.35 µM | Potency (UISO) 11.8 µM | Potency (WaGa) 8.33 µM

CCCCN1CCC(CNC(=O)c2c3n(c4ccccc24)CCCO3)CC1
inactive: Potency (MCC-13)

O=c1[nH]nc(Sc2ncc([N+](=O)[O-])s2)n1-c1ccc2c(c1)OCCO2
active: Potency (HaCat) 18.7 µM | Potency (NIH3T3 [1]) 8.33 µM | Potency (MCC-13) 11.8 µM | Potency (MCC-26) 10.5 µM | Potency (MKL-1) 3.72 µM | Potency (MKL-2) 5.26 µM | Potency (UISO) 7.43 µM | Potency (WaGa) 5.26 µM

CCN1CCN(Cc2ccc(-c3cc4c(N[C@H](C)c5ccccc5)ncnc4[nH]3)cc2)CC1
active: Potency (HaCat) 1.48 µM | Potency (NIH3T3 [1]) 16.6 µM | Potency (MCC-13) 4.18 µM | Potency (MCC-26) 0.743 µM | Potency (MKL-2) 0.0132 µM | Potency (UISO) 0.118 µM | Potency (WaGa) 0.0209 µM
inactive: max response (KB-3-1) -20%

COc1cc2ncn(-c3cc(OCc4ccccc4C(F)(F)F)c(C(N)=O)s3)c2cc1OC
inactive: max response (NIH3T3 [1]) -29.2% | Potency (MCC-26) | Potency (MKL-2)
active: Potency (HEK293) 469 nM | Potency (KB-3-1) 0.418 µM

CCCCOc1c(C(=O)c2c(F)cc(C)cc2F)cnc2n[nH]cc12
inactive: outcome (KB-3-1) | Potency (MCC-13) | Potency (MCC-26) | Potency (MKL-1) | Potency (MKL-2) | Potency (WaGa) | Potency (C33A) | Potency (CASKI)
active: Potency (NIH3T3 [1]) 16.6 µM | Potency (HeLa) 8.91 µM

Fc1cc(-c2cccc3ncc(-c4cnn(C5CCNCC5)c4)nc23)cc(F)c1CN1CCOCC1
inactive: Potency (HeLa) | Potency (Hek293T)
active: Potency (CAOV3) 31.6 µM

CC(=O)Nc1sc2c(c1-c1nc3ccccc3s1)CNC2
active: Potency (KB-3-1) 23.5 µM | Potency (UISO) 8.33 µM
inactive: Potency (MCC-13) | Potency (C33A) | Potency (CASKI) | Potency (HeLa)

Cc1cc(CN2CCN(c3c(Br)cnc4nc(-c5ccc(N6CCN(C)CC6)cc5)[nH]c34)CC2)no1
active: Potency (HEK293) 23.5 µM and 9.2 µM | Potency (HaCat) 2.35 µM | Potency (KB-3-1) 18.7 µM and 16.4 µM | Potency (NIH3T3 [1]) 13.2 µM and 1.46 µM | Potency (MKL-1) 3.32 µM | Potency (MKL-2) 26.4 µM | Potency (HeLa) 1.58 µM
inactive: Potency (MCC-26) | Potency (C33A) | Potency (CASKI) | Potency (Es-2) | Potency (Hek293T)

COc1ccc(OC)c(-c2nnc3ccc(-c4ccc(OC)c(O[C@@H]5CCOC5)c4)nn23)c1
active: Potency (HEK293) 8330 nM | Potency (HaCat) 1.46 µM | Potency (KB-3-1) 6.51 µM | Potency (NIH3T3 [1]) 33.2 µM | Potency (MKL-2) 18.7 µM | Potency (HeLa) 22.4 µM

Cc1ccc(C(=O)Nc2ccc(CN3CCN(C)CC3)c(C(F)(F)F)c2)cc1C#Cc1cnc2cccnn12
active: Potency (C33A) 25.1 µM | Potency (CASKI) 14.1 µM | Potency (Es-2) 8.91 µM | Potency (HeLa) 11.2 µM

COCCn1c2c([n+](Cc3cnccn3)c1C)C(=O)c1ccccc1C2=O
active: Potency (HEK293) 16.6 nM | Potency (HaCat) 0.0743 µM | Potency (KB-3-1) 0.0148 µM | Potency (NIH3T3 [1]) 16.6 µM | Potency (MCC-13) 0.59 µM | Potency (MCC-26) 0.296 µM | Potency (MKL-1) 0.0023 µM | Potency (UISO) 0.0187 µM | Potency (WaGa) 0.0132 µM

COC(=O)c1ccc2c(C(=Nc3ccc(N(C)C(=O)CN4CCN(C)CC4)cc3)c3ccccc3)c(O)[nH]c2c1
inactive: Potency (C33A) | Potency (CASKI) | Potency (Es-2) | Potency (Hek293T)

C[C@@H]1COC(Nc2ccc3ncnc(Nc4ccc(OCc5nccs5)c(Cl)c4)c3c2)=N1
active: Potency (HEK293) 8.33 µM and 16.4 µM | Potency (HaCat) 1.66 µM and 1.3 µM
inactive: max response (KB-3-1) -27.7% | max response (NIH3T3 [1]) -19.2% | outcome (NIH3T3 [1]) | Potency (MCC-13) | Potency (MCC-26) | outcome (NIH3T3 [2]) | Potency (HeLa)

Cc1cc(Nc2cc(NC(=O)c3c(Cl)cccc3Cl)ccn2)nc(N)n1
active: Potency (HEK293) 935 nM | Potency (KB-3-1) 0.418 µM | Potency (NIH3T3 [1]) 3.72 µM | Potency (MCC-26) 26.4 µM | Potency (UISO) 1.18 µM | Potency (WaGa) 2.35 µM

CN1CCN(c2ccc3nc(-c4c(N)c5c(F)cccc5[nH]c4=O)[nH]c3c2)CC1
active: Potency (HEK293) 1660 nM | Potency (KB-3-1) 16.6 µM | Potency (NIH3T3 [1]) 1.32 µM | Potency (MKL-1) 8.33 µM
